Measured values published in PubChem BioAssay (NCATS).
Records with an inconclusive call do not appear. Unless noted, calls follow the shape of the dose curve; as a rule, active = well fitted curve in either direction with a large enough effect (not every such curve was filed as active); inconclusive = small, poorly fitted or top-dose-only effect, or another doubt; inactive = flat fitted curve, though single readings scatter. Residues, ends and D or L forms follow the SMILES beside them.

Molecular target: Lysosomal acid glucosylceramidase (Homo sapiens) (UniProt P04062)
Assay: Glucocerebrosidase-p2 (AID 348; in the data active = potency below about 10 µM; also: potency is read from the fitted curve at half-maximal effect)
Settings: purified GBA, blue fluorogenic substrate, 40 min
Summary of the method: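 Normal human glucocerebrosidase (0.2 nM) with blue fluorogenic substrate (80 uM final) in citrate/phosphate pH 5.9 with 10mM sodium taurocholate, 0.01% tween-20; 40 min RT, NaOH/glycine stop; fluorescence Ex 365/Em 440; AC50 from a titration from 0.6 nM upwards.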

Chain of Lysosomal acid glucosylceramidase (Homo sapiens) (P04062 whole entry, looked up): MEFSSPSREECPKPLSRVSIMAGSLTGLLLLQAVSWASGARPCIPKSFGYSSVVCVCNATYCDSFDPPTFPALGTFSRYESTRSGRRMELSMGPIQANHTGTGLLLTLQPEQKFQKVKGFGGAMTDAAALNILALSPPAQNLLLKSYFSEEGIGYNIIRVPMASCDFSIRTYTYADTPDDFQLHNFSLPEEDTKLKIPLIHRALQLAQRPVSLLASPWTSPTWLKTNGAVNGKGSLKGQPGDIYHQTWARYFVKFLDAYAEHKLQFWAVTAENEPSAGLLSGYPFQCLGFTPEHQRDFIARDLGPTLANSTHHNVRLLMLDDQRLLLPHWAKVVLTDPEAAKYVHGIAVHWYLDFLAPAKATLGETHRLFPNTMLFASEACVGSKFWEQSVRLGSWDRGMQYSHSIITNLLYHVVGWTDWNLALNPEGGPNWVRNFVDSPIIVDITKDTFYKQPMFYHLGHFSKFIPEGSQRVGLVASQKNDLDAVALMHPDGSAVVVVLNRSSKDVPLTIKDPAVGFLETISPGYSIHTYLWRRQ

Potency, inactive:
CC(C)[C@@H](C)/C=C\[C@@H](C)[C@@H]1CC[C@H]2C3=CC=C4C[C@@H](O)CC[C@]4(C)[C@H]3CC[C@]21C > 11.4 µM
Nc1nc(N)c2[nH]cnc2n1 (tested in a mixture with another compound) > 11.4 µM
[O-][N+]1(CC[N+]2([O-])CCCCC2)CCCCC1 > 11.4 µM
C[N+](C)(N)Cc1csc(-c2ccc(Cl)cc2)n1 > 11.4 µM
O=C(O)c1nn(-c2ccc(Cl)cc2)c2c1C(=O)c1ccccc1C2=O > 11.4 µM
O=C(O)[C@@H]1[C@@H](C(=O)Nc2ccccc2)[C@@H]2C=C[C@@H]1O2 > 11.4 µM
Nc1ccc(N=Nc2c(S(=O)(=O)O)cc3ccccc3c2S(=O)(=O)O)cc1 > 11.4 µM
NC[C@H]1O[C@H](n2cnc3c(N)ncnc32)C[C@@H]1O > 11.4 µM
O=C(O)C(Cc1ccccc1-c1ccccc1)C(=O)O > 11.4 µM
O=P(O)(O)O[C@@H]1O[C@H](CO)[C@@H](O)[C@H](O)[C@@H]1O > 11.4 µM
O=C(O)[C@@H]1[C@@H](C(=O)NCc2cccnc2)[C@@H]2C=C[C@@H]1O2 > 11.4 µM
N=C(N)SCc1cccc(-c2nc3ccccc3c(=O)o2)c1 > 11.4 µM
O=c1cc(CF)[nH]c(=S)[nH]1 > 11.4 µM
Cc1cc2sc(C)[n+](CCCOS(=O)(=O)O)c2cc1C > 11.4 µM
C/C(=C\c1ccc(Cl)cc1)C(C)(C)C(=O)O > 11.4 µM
Cc1cc(=O)oc2c(OS(C)(=O)=O)c(OS(C)(=O)=O)ccc12 > 11.4 µM
[O-][N+](CCO)(CCO)c1ncnc2nc[nH]c12 > 11.4 µM
O=C(O)[C@@H]1Cc2c([nH]c3ccccc23)[C@@H](CCCCO)N1 > 11.4 µM
c1ccc(CCNc2ccccn2)nc1 > 11.4 µM
NC(N)=N/N=C\c1ccc(C2CCNCC2)cc1 > 11.4 µM
Cc1ccc(S(=O)(=O)NC(=O)OC23COCN2COC3)cc1 > 11.4 µM
N[C@@H](CSCc1ccccc1)C(=O)O > 11.4 µM
O=S(=O)(O)[C@@H](CO)c1ccccc1 (tested in a mixture with another compound) > 11.4 µM
CCN(CC)C[C@@H](O)c1ccc2ccc3ccccc3c2c1 > 11.4 µM
COc1cc(N=C(N)N=C(N)N)c2ncccc2c1 > 11.4 µM

Tested on: not listed separately
Assay: AP1 Signaling Pathway (AID 357);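 also: ME-180 reporter cells stimulated with EGF at its EC50 level; % is scaled to controls: 0 for no effect and ±100 for the full control effect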
Settings: ME-180 (cervical carcinoma) AP-1-bla reporter, EGF-induced, beta-lactamase ratio, 5 h; at 7.69 µM (top of the series) unless noted
Summary of the method: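 A ratiometric CCF4 readout (405 nm excitation; 460 and 530 nm emission) quantified AP-1-driven beta-lactamase in ME-180 cells after 5 h with compound and EC50 EGF; AC50 values were derived for activators and inhibitors.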

Activity change, negative = inhibition, inactive:
O=C(O)c1cc(-c2ccc3cc4c(cc3c2)OCO4)nc2ccccc12 -11%
c1cc(NNc2cccc(-c3nn[nH]n3)c2)cc(-c2nn[nH]n2)c1 5.72%
O=C(O)c1ccc(OCc2ccccc2)c(Cl)c1 -4.15%
Oc1ccc(Cl)cc1C=Nc1cnc2ccccc2c1 3.1%
N[C@H]1[C@@H](C(=O)O)[C@H]2C=C[C@H]1C2 7.53%
Cc1ccc(S(=O)(=O)Oc2cc(N)c3c(n2)CCC3)cc1 11.1%
CN(C)CCCNc1ncnc2nc[nH]c12 -0.851%
CCc1c(O)c2c(c(O)c1C(C)=O)C(=O)c1c(cc(O)c(C(=O)O)c1C(=O)O)C2=O -2.41%
CC1(C)[C@@H]2CC[C@]1(C)[C@@H](OC(=O)/C=C\c1ccccc1)C2 5.51%
CCCCN(c1ccccc1)c1ncnc2c1cnn2C -1.19%
C[C@H](Br)C(=O)c1ccc2cc(Br)c3ccccc3c2c1 -18.5%
NCC(=O)NC1(C(=O)O)CCCC1 (HELM PEPTIDE1{G.[O=C(O)C1(N[*:1])CCCC1]}$$$$V2.0) 4.89%
COc1ccc([C@H](O)c2ccccn2)cc1 -0.268%
Cn1c(=O)c2c(ncn2CN2CCN(Cn3cnc4c3c(=O)n(C)c(=O)n4C)CC2)n(C)c1=O -1.04%
CSc1ncnc2c1ncn2[C@@H]1O[C@@H](CO)[C@H](O)O[C@@H]1O -6.79%
CC(C)[C@@H](C)/C=C\[C@@H](C)[C@@H]1CC[C@H]2C3=CC=C4C[C@@H](O)CC[C@]4(C)[C@H]3CC[C@]21C -3.49%
Nc1nc(N)c2[nH]cnc2n1 (tested in a mixture with another compound) 4.54%
[O-][N+]1(CC[N+]2([O-])CCCCC2)CCCCC1 -8.89%
C[N+](C)(N)Cc1csc(-c2ccc(Cl)cc2)n1 8.47%
O=C(O)c1nn(-c2ccc(Cl)cc2)c2c1C(=O)c1ccccc1C2=O -2.08%
O=C(O)[C@@H]1[C@@H](C(=O)Nc2ccccc2)[C@@H]2C=C[C@@H]1O2 3.5%
Nc1ccc(N=Nc2c(S(=O)(=O)O)cc3ccccc3c2S(=O)(=O)O)cc1 -5.64%
NC[C@H]1O[C@H](n2cnc3c(N)ncnc32)C[C@@H]1O -8.42%
O=C(O)C(Cc1ccccc1-c1ccccc1)C(=O)O 12.3%
O=P(O)(O)O[C@@H]1O[C@H](CO)[C@@H](O)[C@H](O)[C@@H]1O 4.24%
O=C(O)[C@@H]1[C@@H](C(=O)NCc2cccnc2)[C@@H]2C=C[C@@H]1O2 8.06%
N=C(N)SCc1cccc(-c2nc3ccccc3c(=O)o2)c1 0.968%
O=c1cc(CF)[nH]c(=S)[nH]1 6.77%
Cc1cc2sc(C)[n+](CCCOS(=O)(=O)O)c2cc1C -5.1%
C/C(=C\c1ccc(Cl)cc1)C(C)(C)C(=O)O 2.81%
Cc1cc(=O)oc2c(OS(C)(=O)=O)c(OS(C)(=O)=O)ccc12 -3.34%
[O-][N+](CCO)(CCO)c1ncnc2nc[nH]c12 1.99%
O=C(O)[C@@H]1Cc2c([nH]c3ccccc23)[C@@H](CCCCO)N1 -12.4%
c1ccc(CCNc2ccccn2)nc1 -8.73%
NC(N)=N/N=C\c1ccc(C2CCNCC2)cc1 7.39%
Cc1ccc(S(=O)(=O)NC(=O)OC23COCN2COC3)cc1 8.05%
N[C@@H](CSCc1ccccc1)C(=O)O 14.5%
O=S(=O)(O)[C@@H](CO)c1ccccc1 (tested in a mixture with another compound) -0.645%
CCN(CC)C[C@@H](O)c1ccc2ccc3ccccc3c2c1 15.5%
COc1cc(N=C(N)N=C(N)N)c2ncccc2c1 -8.09%
